Counter-ions that a name gives are not always drawn.
System: MDA-MB-468
Experiment: phospho-S6 immunofluorescence (DAPI-normalised), per-plate z-score; higher = higher phospho-S6 signal (less pathway suppression)
Conditions: 24 h
Procedure: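 GPCR-targeted compound library (MedChemExpress HY-L006) tested on MDA-MB-468 PTEN-null TNBC cells in 384-well plates at 0.1, 1 or 10 uM, combined with vehicle, GDC0941 450 nM or lapatinib 1 uM, for 24 h. Phospho-S6 (S240/244) immunofluorescence normalised to DAPI and expressed as a per-plate z-score; values are the mean of biological triplicates.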

Row | SMILES | phospho-S6 immunofluorescence (z-score) (co-treatment: GDC0941 450 nM) | phospho-S6 immunofluorescence (z-score) (co-treatment: lapatinib 1 uM) | phospho-S6 immunofluorescence (z-score) (co-treatment: vehicle)
1 | COc1ccc2ccc(=O)oc2c1CC=C(C)C [Osthole] (compound 10 µM) | 0.06 | 0.19 | 0.23
2 | Cc1[nH]cnc1CN1CCc2c(c3ccccc3n2C)C1=O [Alosetron (Hydrochloride)] (compound 10 µM) | 0.22 | -0.22 | 1.01
3 | COc1cc(C(=O)N(CCCc2ccccc2)Cc2ccc(CC(=O)O)cc2)cc(OC)c1C (compound 10 µM) | -0.21 | 0.49 | -0.17
4 | Clc1ccc2nsnc2c1NC1=NCCN1 [Tizanidine (hydrochloride)] (compound 10 µM) | 1.42 | -0.07 | 0.54
5 | COc1cc(/C=C/C(=O)O)ccc1O [Ferulic acid (sodium)] (compound 10 µM) | 0.56 | 0.36 | 0.33
6 | C[C@@H](O[C@H]1OCCN(Cc2n[nH]c(=O)[nH]2)[C@H]1c1ccc(F)cc1)c1cc(C(F)(F)F)cc(C(F)(F)F)c1 [Aprepitant] (compound 10 µM) | -1.22 | -1.02 | 0.64
7 | C=CCN1CCc2c(cc(O)c(O)c2Cl)C(c2ccccc2)C1 (centres undefined) (compound 10 µM) | -0.13 | 1.66 | 1.76
8 | COc1ccc(/C=C/C(=O)Nc2ccccc2C(=O)O)cc1OC [Tranilast (trans-)] (compound 10 µM) | 0.32 | -0.26 | 0.65
9 | CC(C)[C@H](N=C(NS(=O)(=O)c1ccc(Cl)cc1)N1C[C@H](c2ccccc2)C(c2ccc(Cl)cc2)=N1)C(N)=O (compound 10 µM) | -2.11 | -0.39 | 0.1
10 | O=C1O[C@]2(CC[C@H](C(=O)Nc3ccn(-c4ccccc4F)n3)CC2)c2cnccc21 (compound 10 µM) | 0.73 | -0.47 | 0.3
11 | O=c1ccn([C@@H]2O[C@H](COP(=O)(O)OP(=O)(O)OP(=O)(O)OP(=O)(O)OC[C@H]3O[C@@H](n4ccc(=O)[nH]c4=O)[C@H](O)[C@@H]3O)[C@@H](O)[C@H]2O)c(=O)[nH]1 [Diquafosol (tetrasodium)] (compound 10 µM) | 0.01 | 0.71 | -0.38
12 | CN1CCC(=C2c3ccccc3CCc3sccc32)CC1 [Pizotifen] (compound 10 µM) | 0.35 | -1.87 | -0.19
13 | OCCOCCN1CCN(C2=Nc3ccccc3Sc3ccccc32)CC1 [Quetiapine (fumarate)] (compound 10 µM) | -0.84 | 0.29 | -0.03
